Screening data as filed in PubChem.
iPSC survival up = hiPSC single-cell survival enhancement; ATPlite luminescence; 100% = ROCK inhibitor wells, 0% = DMSO; survival enhancement, % at 20 µM; 360,000 tested, 0.044% active; AID 602274; in the data active = survival enhancement above about 18%;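 also: cells exposed to compounds for 16 hours before the ATP read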
HIF-2a inh = inhibitors of HIF-2a; 786-0 RCC cells HIF-2a reporter, luciferase luminescence, overnight; inhibition, % at 18.8 µM; 360,000 tested, 0.72% active; AID 624352;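 active = inhibition of the luminescence signal of 40% or more relative to plate controls, in a single-dose primary screen at 18.75 µM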
CF NFkB inh = blocks PAF-induced NF-kB reporter in cystic fibrosis cells | KKLEB NF-kB-GFP reporter, GFP fluorescence overnight | inhibition, % at 5 µM | 360,000 tested, 0.86% active | AID 588850;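 active = at least 50% inhibition at 5 µM, scaled per plate between neutral and stimulator controls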;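 also: PAF is a Pseudomonas aeruginosa culture filtrate used as stimulus; plate controls were PAF-stimulated DMSO wells for no effect and unstimulated DMSO wells for full effect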
PPC-1+TRAIL kill = compounds killing PPC-1 cancer cells with TRAIL present (potentiator screen, no TRAIL-free arm). PPC-1 cells + TRAIL, ATPLite viability luminescence. cell killing (% activity), % at 4 µM or 5 µM. 220,000 tested, 0.41% active. AID 1443;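 active = cell killing above 50% in the first pass at 4 µM, then a duplicate retest at 5 µM averaging 50% or more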;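 also: plate controls were cells with TRAIL plus DMSO for no effect and medium-only wells lacking cells for full effect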
C8 TRAIL sens = caspase-8 TRAIL sensitization; AID 624354; inhibition (viability loss, TRAIL sensitization), % at 10 µM; 360,000 tested, 1% active; NB7+C8 cells + TRAIL, ATPlite viability luminescence;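 active = compounds causing at least 50% loss of cell viability in the single-dose screen, relative to plate controls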
KKLEB cytotox = reduces viability of KKLEB cystic fibrosis airway cells. 360,000 tested, 0.36% active. AID 602141. activity change (cytotoxicity), % at 5 µM. KKLEB CF airway cells viability, ATPlite luminescence, overnight; stronger effect = lower value; cells stimulated with P. aeruginosa culture filtrate;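 active = corrected activity change at or below -50% at 5 µM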
Active calls of the source: *; . = no result given. Sampled rows, rich in hits. Any-hit rate of the full collection: about 2.2%.

SMILES	iPSC survival up	HIF-2a inh	CF NFkB inh	PPC-1+TRAIL kill	C8 TRAIL sens	KKLEB cytotox
Cc1nc2c(o1)C(=O)c1ccccc1C2=Nc1ccccc1	-2	8	89*	.	95*	-84*
COc1ccc(S(=O)(=O)N2CCC(C(=O)Oc3cccc(C)c3)CC2)cc1OC	0	0	1	.	5	3
CN1/C(=C\C=C2/C(=O)Oc3ccccc3C2=O)C(C)(C)c2ccccc21	.	.	.	28	.	.
CC1CC2C(C(O)CC3(C)C2CCC3(O)C(=O)CO)C2(C)C=CC(=O)C=C12 (centres undefined)	1	17	76*	.	-4	11
CN=c1sc2c(n1C)C(=O)c1ccccc1C2=O	-2	-98	82*	.	76*	-67*
CC(=O)NC(CC(=O)Nc1ccc2c(c1)OCCO2)c1ccccc1 (centres undefined)	0	-116	-10	.	-3	5
CCNc1nn2ccccc2c1/C=C(\C#N)C(=O)OCC	0	-13	15	5	-2	-10
COc1ccc(NC(=O)c2oc3ccccc3c2NC(=O)COc2ccccc2OC)c(OC)c1	-4	-16	54*	19	43	-54*
CC(=O)Nc1ccc(/C=C(\C#N)C(=O)NC2CCCCC2C)cc1 (centres undefined)	-1	20	-4	2	0	-20
Cc1ccc(C(C)C)c(OCc2ccc(C(=O)N/N=C/c3ccc(O)cc3O)cc2)c1	-1	71*	14	49	40	-10
CNc1ncnc2c1ncn2[C@H]1CN(Cc2ccc(Cl)cc2)C[C@@H](CO)O1	-1	11	-14	.	-8	8
CC1=NNC(=O)/C1=C\c1cn(-c2ccccc2)nc1-c1cccs1	0	94*	112*	35	39	-25
COc1cccc(-c2nnc(-c3ccc(C)o3)o2)c1	-5	-119	0	44	58*	-17
N/C(=N\OC(=O)c1cccc2ccccc12)c1ccccn1	-1	-208	-7	31	56*	-17
C#Cc1ccc([C@H]2C=C(C(=O)Nc3ccccc3)O[C@@H](OCc3ccc(CO)cc3)C2)cc1	-4	-20	5	13	89*	-28
COc1ccc(-c2csc3ncn(-c4ccccc4)c(=O)c23)cc1OC	0	25	6	-7	4	-4
Cc1ccc(CNC(=O)c2cc(-c3ccccc3)nn2CC2CC(c3cccc([N+](=O)[O-])c3)=NO2)cc1 (centres undefined)	-1	-4	10	.	-13	-11
CCn1c(CN2CCOCC2)nnc1SCC(=O)Nc1ccccc1Cl	0	2	6	.	1	1
C/C(=N\NC(=O)c1ccccc1[N+](=O)[O-])c1ccc(Br)s1	3	5	4	4	-5	5
Clc1ccc(CN2CCc3c([nH]c4ccccc34)C2)cc1Cl	-1	27	2	.	54*	-24
N/C(CCS(=O)(=O)c1ccc(Cl)cc1)=N\OC(=O)c1ccc(Cl)cc1	-1	31	12	2	74*	-15
Cc1ccc(/C(N)=N/OC(=O)C23CC4CC(CC(C4)C2)C3)cc1	4	-132	0	25	88*	-5
O=C(NC(=S)Nc1ccccc1)c1ccc(-c2ccccc2)cc1	-1	-222	7	54*	-10	-7
Cc1sc2ncnc(N3CCC(C(=O)Nc4ccccc4C(C)(C)C)CC3)c2c1C	1	15	68*	.	19	-22
CSc1ncc(Cl)c(C(=O)Nc2ccc(NC(C)=O)cc2)n1	0	-5	-16	-2	-4	8
SMILES	iPSC survival up	HIF-2a inh	CF NFkB inh	PPC-1+TRAIL kill	C8 TRAIL sens	KKLEB cytotox
C/C(=N\NC(=O)c1ccccc1O)c1ccc(Br)s1	-1	-177	-16	41	54*	20
O=c1c2cc(Br)ccc2[nH]c(=S)n1Cc1ccccc1	0	7	-12	.	-4	1
NC1=NC(=O)/C(=C\c2cccnc2)S1	11	8	52*	-10	-4	2
O=C1NC(=NCc2ccccc2)S/C1=C/c1ccc(O)cc1	2	10	53*	-10	12	-43
Cc1ccnc(NC(=O)c2ccc(OCC3CCCO3)cc2)c1 (centres undefined)	0	30	3	.	91*	-45
CC(C)(C)N1CC(C(=O)Nc2cccc(Cl)c2Cl)CC1=O (centres undefined)	1	17	14	.	-13	-10
O=C(CC(=O)NCc1ccccc1)NCc1ccccc1	-1	11	2	.	8	3
COc1ccc(-n2nc3c(c2NC(=O)C(C)Oc2ccccc2)CS(=O)(=O)C3)cc1 (centres undefined)	0	17	5	.	-15	-8
CCN=C1S/C(=C\c2cn(C(C)=O)nc2-c2ccccc2)C(=O)N1CC	0	-12	28	0	7	2
COc1cc(N)c(C(=O)c2nccc3cc(OC)c(OC)cc23)cc1OC	0	12	-11	.	16	-3
O=C(Nc1cccnc1)c1c(F)c(F)c(F)c(F)c1F	0	20	10	-7	-2	-11
Cc1ccc(OCC(=O)Nc2ccc(O)c(-c3nc4ccccc4o3)c2)cc1	1	5	70*	3	37	-61*
O=C1CCC(=O)N1c1ccc(-c2nc3ccccc3s2)cc1	-4	-67	-12	31	78*	-14
CC(C)[C@H](NC(=O)N1c2ccccc2NC(=O)[C@@H]1C(C)C)C(=O)N1CCC(C(=O)O)CC1	1	-20	11	.	-4	14
CC(=O)c1c(O)cc(O)cc1CC(=O)O	5	5	0	-1	4	4
CC(C)C[C@H]1CN([C@@H](Cc2ccc(O)cc2)CN2CCC[C@H]2CN2C(=O)C(=O)NC[C@@H]2Cc2ccc(O)cc2)C(=O)C(=O)N1CCc1ccccc1	1	-10	.	.	-10	.
O=C(N/N=C/c1cc([N+](=O)[O-])ccc1O)c1ccc(COc2ccc3c(c2)CCC3)o1	0	-24	45	.	52*	-21
COc1ccc(-c2nc3ccc([N+](=O)[O-])cc3[nH]2)cc1	-2	-146	-51	24	20	12
COC(=O)Cc1ccc(NC(=O)c2ccccc2Cl)cc1	-4	-20	6	20	24	16
CC1=Nc2ccccc2/C1=C/c1sc(=S)n(-c2cccc(C(=O)O)c2)c1O	-1	41*	-24	12	2	-9
N#Cc1cc2c(nc1SCC(=O)Nc1nccs1)CCCCC2	-4	-244	17	67*	59*	-31
